# In PubChem BioAssay (NCI):
# About 83,000 compounds went through this panel and 20% of them were active in at least one assay; those are over-represented in the sample as a whole.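 The endpoint reported here, percent growth, reads 100 for growth as untreated, 0 for no net growth and -100 for all cells dead.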 A number with no mark means an inactive call. The source made the active and inactive calls. The calls were made as follows: active = growth percent below 10; inactive = the rest.
# System: HL-60(TB) leukemia
# Assay: NCI-60 one-dose screen, 48 h (100 = growth as untreated, 0 = no growth, -100 = all killed)
# Details: 10 µM unless noted
row,SMILES,growth
1,COc1ccc(C(=O)CSc2nc3c(c(Nc4ccc(S(N)(=O)=O)cc4)n2)CCCC3)cc1,101%
2,CC(O)c1cccc(/C(N)=N/C(N)=N/c2nc3ccccc3s2)c1 (stereo not given),84.5%
3,O=C(N/N=C\c1ccc([N+](=O)[O-])cc1)c1ccc2nc(-c3ccc(Br)cc3)[nH]c2c1,1.86% (active)
4,COc1ccc(C(C)=C(c2ccc(OCCN(C)C)cc2)c2ccc(OCCN(C)C)cc2)cc1,-63.3% (active)
5,Cc1ccc(/C=C/CC(=O)Nc2ccc(C(=O)Nc3ccc(F)cc3N)cc2)cn1,8.39% (active)
6,O=C(O)c1ccc(-n2cc(CNc3cccc(Cl)c3)c(-c3ccc(F)cc3)n2)cc1,105%
7,O=C(NNc1nc2cc(F)ccc2n2c(CN3CC4CNCC4C3)ccc12)c1cnccn1 (stereo not given),0.485% (active)
8,CC(=O)N(C)C1CCc2c(sc(NC(=O)c3ccc(C(C)(C)C)cc3)c2C(N)=O)C1 (stereo not given),40.4%
9,COc1cc(OC)c(S(N)(=O)=O)cc1C(=O)/C=C/c1ccccc1,5.25% (active)
10,CC(c1ccccc1)N1CSc2nc3ncncc3n2C1 (stereo not given),17.4%
11,O=C(/C=C/c1cccc(Br)c1)c1cccc(OCCCCOc2cccc(C(=O)/C=C/c3cccc(Br)c3)c2)c1,95.3%
12,NC(=O)c1c(NC(=O)c2ccc(F)cc2F)sc2c1CCC(=O)C2,34.1%
13,NC(N)=Nc1ccc(Oc2cccc(NC(N)=Nc3ccc(I)cc3F)c2)cc1,67.4%
14,COC(=O)C(Cc1ccccc1)Nc1nc(NC(Cc2ccccc2)C(=O)OC)nc(N2CCOCC2)n1 (stereo not given),103%
15,CC(C)(C)n1nnnc1C(Nc1nccs1)c1cc2cccc3ccc4cccc1c4c32 (stereo not given),90.2%
16,C#C[C@]1(O)CC[C@H]2[C@@H]3CC=C4c5sc(Nc6cccc(C)n6)nc5CC[C@]4(C)[C@H]3CC[C@@]21C,-8.95% (active)
17,C#CCOc1ccc(/C=N/Nc2nc(-c3ccc(OC)cc3)cs2)cc1,60%
18,O=S(=O)(Nc1ccc2c(c1)OCO2)c1ccc(-c2cnc(C3CC3)o2)cc1,3.52% (active)
19,CN1c2ccccc2Sc2cc(C=C(C#N)C#N)ccc21,92.6%
20,Cc1cccc(N2CCN(C3=C(Cl)C(=O)c4ncccc4C3=O)CC2)c1,7.3% (active)

row,SMILES,growth
1,O=C(CNc1nc(-c2cccc([N+](=O)[O-])c2)cs1)Nc1cccc(Cl)c1,105%
2,COc1ccc(-c2cnc(NC(=O)CCCCCCNC(=O)C(O)(O)C(F)(F)F)s2)cc1,10.5%
3,Clc1ccc2[nH]cc(-c3nn4cc(-c5cccnc5)nc4s3)c2c1,86.2%
4,Cc1ccsc1[C@H]1c2[nH]c3ccccc3c2C[C@H]2C(=O)N(CCCCCCC(=O)NO)CC(=O)N12,104%
5,CC1(C)CC[C@]2(C(=O)O)CC[C@]3(C)C(=CC[C@@H]4[C@@]5(C)CC/C(=N\OCCC#N)C(C)(C)[C@@H]5CC[C@]43C)[C@@H]2C1,148%
6,CCc1cccc2c3c(sc12)C(c1ccc(F)cc1)C(C#N)=C(/N=C/c1ccc(Cl)cc1)O3 (stereo not given),7.08% (active)
7,O=C(NNc1nc2cc(F)c(F)cc2n2cccc12)c1cnccn1,3.67% (active)
8,COc1cccc(-c2nn(-c3ccccc3)cc2-c2ccnc(N3CCN(C(=O)Nc4ccc(F)cc4)CC3)c2)c1,11.2%
9,CN1CCN(c2ccc(Nc3nc(NCCCNS(=O)(=O)c4ccc(C(F)(F)F)cc4)c4sccc4n3)cc2)CC1,-47.4% (active)
10,CN(C)CC(=O)Nc1nc(-c2cccc(NS(=O)(=O)c3cccc4c(N(C)C)cccc34)c2)cs1,80.8%
11,COc1ccc(-c2nc3cc(Cl)c(Cl)cc3n2CC(=O)N=Nc2c(O)[nH]c3ccc(OC)cc23)cc1,86.3%
12,C#CCOc1ccc(/C=N\Nc2nc(-c3ccc(C)cc3)cs2)cc1OC,69.5%
13,O=C1Nc2ccc(Cl)cc2/C1=C/c1ccc(OCc2ccc(F)cc2)cc1,94.6%
14,COc1cc2c(cc1OC)C(Sc1ccc(F)cc1)c1c(nc(N)c(C#N)c1N)O2 (stereo not given),-14.2% (active)
15,Cc1occc1-c1nc2s/c(=C\c3cn(-c4ccccc4)nc3-c3ccccc3)c(=O)n2n1,102%
16,CNc1sc(S(=O)(=O)NC)nc1S(=O)(=O)c1ccc(C)cc1,101%
17,O=C(NCc1ncc[nH]1)c1ccc(-c2nc3ccc4[nH]ncc4c3c3c2CCCC3)cc1,-24.7% (active)
18,CCOC(=O)c1c(Nc2ccccc2)nn2c(N)c(C#N)c(-c3ccc(Cl)cc3)nc12,102%
19,CC1(C)CC[C@]23CC[C@]4(C)[C@H](CC[C@@H]5[C@@]6(C)CC[C@H](NCO)C(C)(C)[C@@H]6CC[C@]54C)[C@H]2[C@H]1OC3,4.17% (active)
20,COc1ccc(/C(N)=N/C(N)=N/c2nc3ccccc3s2)cc1,108%
